ERa SRC1 pot: ER-alpha (human) coactivator binding potentiation. P03372. TR-FRET ERalpha-LBD/SRC-Cy5 coactivator binding, 2 h; 100 = basal binding, no effect. coactivator binding (% of control), % at 25.6 µM. 1.3% of 86,000 active; in the data active means activity above about 200%;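 further: binding measured in presence of low estradiol as agonist stimulus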
Target sequence (P03372 whole entry, looked up, the tested form may be a part): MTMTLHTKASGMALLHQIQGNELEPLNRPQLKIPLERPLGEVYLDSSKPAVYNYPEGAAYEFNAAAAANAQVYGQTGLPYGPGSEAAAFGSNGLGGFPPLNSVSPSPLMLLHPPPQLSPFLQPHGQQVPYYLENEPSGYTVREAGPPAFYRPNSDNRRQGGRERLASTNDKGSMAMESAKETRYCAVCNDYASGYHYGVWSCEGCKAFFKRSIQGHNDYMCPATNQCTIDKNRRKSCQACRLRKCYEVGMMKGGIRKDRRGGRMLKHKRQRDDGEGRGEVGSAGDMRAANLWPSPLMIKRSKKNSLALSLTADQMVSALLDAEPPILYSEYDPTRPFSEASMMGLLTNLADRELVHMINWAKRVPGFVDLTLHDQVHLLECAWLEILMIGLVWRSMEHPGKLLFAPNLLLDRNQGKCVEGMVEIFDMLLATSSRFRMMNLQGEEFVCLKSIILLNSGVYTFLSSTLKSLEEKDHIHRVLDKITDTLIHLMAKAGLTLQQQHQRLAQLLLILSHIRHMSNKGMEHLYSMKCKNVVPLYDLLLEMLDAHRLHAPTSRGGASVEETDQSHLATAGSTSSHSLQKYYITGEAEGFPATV
ERb coact inh: blocks coactivator binding to human estrogen receptor beta; Q92731; TR-FRET ER-beta LBD / SRC1-Cy5 peptide binding; receptor agonist-loaded with 1 µM estradiol; inhibition, % at 25.6 µM; 1.3% of 86,000 active; AID 633;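 active means compounds whose percent inhibition of the receptor-coactivator binding signal exceeds about 50% in the single-dose screen, limit read from the data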
CD11b adhes enh: CD11b/CD18-fibrinogen binding enhancement | activation, % at 10 µM | P05107+P11215 | 0.07% of 93,000 active | AID 1499 | K562 CD11b/CD18 adhesion to fibrinogen, ATPlite luminescence;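 active means 10 µM primary screen giving 50% or more activity, confirmed by 40% or more on retest at that dose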
Mac1 fbg inh: CD11b/CD18-fibrinogen binding inhibition; P05107+P11215; K562 CD11b/CD18 adhesion to fibrinogen, ATPlite luminescence; Mn2+ added to activate the integrin; inhibition, % at 10 µM; 0.54% of 93,000 active; AID 1497;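 active means primary inhibition of 50% or more at 10 µM, then 40% or more on retest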
ERa coact inh: blocks coactivator binding to human estrogen receptor alpha; P03372; TR-FRET ER-alpha LBD / SRC-1 peptide, estradiol-bound; inhibition, % at 25.6 µM; 1.7% of 86,000 active; in the data active means inhibition above about 50%
Each line names hits and unclear results; the compound was inactive in the other large screens; [ ] = dose if it differs, or a comment. In the library only some 3.1% were active in any assay of this set; here they are far more common.

CCCC(=O)Nc1ccc(C(=O)NNC(=O)COc2ccc(Br)c(C)c2)cc1	none (no result: ERa SRC1 pot, ERb coact inh, ERa coact inh)
COc1cc(OC)c(C2CC(=O)N3CN(c4ccccc4)CSC3=C2C#N)cc1OC (centres undefined)	none
O=[N+]([O-])c1ccc(O)c(/C=N/n2cnc3ccccc32)c1	Mac1 fbg inh 104 (no result: ERa SRC1 pot, ERb coact inh, ERa coact inh)
CCCCOc1ccc(-c2nnn(CC(=O)c3c[nH]c4ccccc34)n2)cc1	none (no result: CD11b adhes enh, Mac1 fbg inh)
O=C(Nc1cccc(C(F)(F)F)c1)c1cnc2n(c1=O)CCS2	ERa SRC1 pot 285[fluorescence artefact?]
CCCc1cc(=O)oc2cc(OCC(=O)Nc3ccc4c(c3)OCCO4)ccc12	ERa SRC1 pot 215.5[fluorescence artefact?]
Clc1ccc2nc(N3CCNCC3)nc(-c3ccccc3)c2c1	none
CN1CCN(c2ccc(Cl)cc2NC(=O)c2nn(-c3ccccc3)c(=O)c3ccccc23)CC1	ERa SRC1 pot 242[fluorescence artefact?]
Cc1ccc2c(c1)c1c3n2CC(=C2C(=O)OC(C)(C)OC2=O)NC3CCC1 (centres undefined)	ERb coact inh 54[fluorescence artefact?]
COc1cc(C2CC(=O)N3CN(c4ccccc4C)CSC3=C2C#N)cc(OC)c1OC (centres undefined)	ERa SRC1 pot 253[fluorescence artefact?]
CCOc1ccc(C2=Nn3c(nnc3-c3ccccc3OC)SC2)cc1	none (no result: ERa SRC1 pot, ERb coact inh, ERa coact inh)
O=C(NCc1ccco1)C1(S(=O)(=O)c2ccc(Cl)cc2)CC1	ERb coact inh 59
COc1ccc(NC(=O)CSc2nnc(-c3ccccc3)n2N)cc1	none (no result: CD11b adhes enh, Mac1 fbg inh)
COc1ccc(-c2nnc3sc(COc4ccccc4)nn23)cc1	none
Cc1ccc(OCc2nn3c(-c4n[nH]c5c4CCC5)nnc3s2)cc1	ERb coact inh 54, ERa coact inh 73[fluorescence artefact?]
CCOCCCN1C(=O)C(O)=C(C(C)=O)C1c1cccs1 (centres undefined)	none (no result: CD11b adhes enh, Mac1 fbg inh)
c1ccc(OCc2nn3c(-c4n[nH]c5c4CCC5)nnc3s2)cc1	ERb coact inh 61[fluorescence artefact?], ERa coact inh 67[fluorescence artefact?]
COc1nc(Nc2nc3ccccc3c(=O)[nH]2)nc2ccc(C)cc12	ERb coact inh 53[fluorescence artefact?], ERa coact inh 74[fluorescence artefact?] (no result: CD11b adhes enh, Mac1 fbg inh)
CCOC(=O)c1c(NC(C)=O)sc2c(OC)c(Br)ccc12	none
CCOC(=O)c1cc(C)n(Cc2cccc(OC)c2OC)c1C	Mac1 fbg inh 56
CCCn1c(=O)c2ccccc2n2c(SCC(=O)c3ccc(CC)cc3)nnc12	none
O=C(NCc1ccco1)c1csc2c1CCCCC2	none
CC1(C)Cc2nc3sc4c(SCC(=O)NCc5ccccc5)ncnc4c3cc2CO1	ERa SRC1 pot 431.1[fluorescence artefact?]
COc1ccc(C(C)C)cc1S(=O)(=O)Nc1ccc(Cl)cn1	ERb coact inh 74[fluorescence artefact?]
CC1(C)CC(=O)C=C(NC2CCCCCC2)C1	none
N#CC(C(=O)Nc1ccccc1)=C1CCCCC1	ERb coact inh 74
O=C(COc1ccccc1)Nc1nc(-c2ccc(S(=O)(=O)N3CCOCC3)cc2)cs1	ERa SRC1 pot 328[fluorescence artefact?]
O=C(O)CCCN1C(=O)/C(=C/c2ccc(-c3nc4ccccc4s3)o2)SC1=S	Mac1 fbg inh 93 (no result: ERa SRC1 pot, ERb coact inh, ERa coact inh)
COc1ccc(-c2nnc3sc(COc4ccc(C)cc4)nn23)cc1	none
N#CC1=C(N)Oc2c(O)cc3ccccc3c2C1c1ccsc1 (centres undefined)	Mac1 fbg inh 70 (no result: ERa SRC1 pot, ERb coact inh, ERa coact inh)
CCOC(=O)C1=C(O)/C(=C\c2ccc(CNC(=O)C(=O)Nc3ccc(C)c(C)c3)o2)N=C1C	ERb coact inh 55, ERa coact inh 72
O=C(CCC(=O)c1cccs1)Nc1nnc(C2CC2)s1	ERa coact inh 52
COc1ccc(-n2c(C)cc(/C=N/Nc3nnc(C)n3N)c2C)cc1	none (no result: ERa SRC1 pot, ERb coact inh, ERa coact inh)
Cc1ccc(S(=O)(=O)NCC(=O)OCC(=O)Nc2ncc(Cl)cc2Cl)cc1	ERa coact inh 57[fluorescence artefact?]
O=c1c2cc(Br)cc(Br)c2oc2nc3n(c(=O)c12)CCCS3	none
c1ccc2c(c1)nnn2Cc1nnc2sc(-c3ccc4c(c3)OCCO4)nn12	none
CC(=O)Nc1nc(CC(C)C)cc2c1c(=O)oc1ccccc12	none
COc1cc(OC)cc(-c2nnc(Nc3nc4c(F)cccc4s3)o2)c1	ERa SRC1 pot 436[fluorescence artefact?]
CCOc1ccc(N2CSC3=C(C#N)C(c4ccco4)CC(=O)N3C2)cc1 (centres undefined)	ERb coact inh 52, ERa coact inh 51
Cc1cccc(-n2cnc(C(=O)N/N=C\c3ccc(Br)cc3)c2)n1	ERa SRC1 pot 515[fluorescence artefact?]

High-throughput results deposited in PubChem by several laboratories.
